Structures can show the parent of a compound that is named as a salt.
Key:
Conditions in all cases: 20 µM
[1] = tested on: Salmonella enterica typhimurium; experiment: growth AUC normalised to DMSO control (fraction of control); higher = less growth inhibition, active = hit call of the paper
In short: (§1)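 Hemin and NAD were added to the medium for Haemophilus parainfluenzae. All pathogens, after two anaerobic passages, were inoculated at a starting OD578 of 0.01 into pre-reduced mGAM plates with 20 μM compound and 1% DMSO under breathable seals, and OD578 was read hourly for 24 h in three biological replicates. AUC of each growth curve was obtained with the trapezoidal rule up to the exponential-to-stationary transition and normalised to DMSO controls from the same plate.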

[2] = tested on: Shigella flexneri; experiment: as above
In short: as §1

[3] = tested on: Vibrio cholerae; experiment: as above
In short: as §1

[4] = tested on: Yersinia pseudotuberculosis; experiment: as above
In short: as §1

[5] = tested on: P. vulgatus RND KO; experiment: growth AUC normalised to DMSO control (median) (fraction of control); higher = less growth inhibition, active = hit call of the paper
In short: (§2)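 After two overnight anaerobic passages, strains were inoculated at OD578 0.01 into mGAM in 96-well plates containing approved-drug library compounds at 20 μM and 1% DMSO. Growth was followed by reading OD578 hourly for 24 h within an anaerobic incubator. Area under the curve, taken by the trapezoidal rule up to the start of stationary phase, was normalised to same-plate vehicle wells, and the median of three biological replicates is listed.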

[6] = tested on: P. vulgatus WT; experiment: as above
In short: as §2

[7] = tested on: S. enterica typhimurium WT; experiment: as above
In short: as §2

[8] = tested on: S. enterica typhimurium tolC KO; experiment: as above
In short: as §2

Measured: growth AUC normalised to DMSO control
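Throughout, for growth AUC normalised to DMSO control (median): active when median AUC fell below 0.1.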

CC1(C)O[C@@H]2C[C@H]3[C@@H]4C[C@H](F)C5=CC(=O)CC[C@]5(C)[C@H]4[C@@H](O)C[C@]3(C)[C@]2(C(=O)CO)O1 [Flurandrenolide]
inactive: [1] 1 | [2] 1.01 | [3] 1.03 | [4] 0.996 | [5] 1.06 | [6] 1.07 | [7] 0.996 | [8] 0.986

CC(C)CC(=O)N[C@H](C(=O)N[C@H](C(=O)N[C@@H](CC(C)C)[C@@H](O)CC(=O)N[C@@H](C)C(=O)N[C@@H](CC(C)C)[C@@H](O)CC(=O)O)C(C)C)C(C)C [Pepstatin A]
inactive: [1] 1.01 | [2] 1.03 | [3] 1.04 | [4] 1 | [5] 1.02 | [6] 1.05 | [7] 1.01 | [8] 0.988

CCN(CC)CCNC(=O)c1cc(S(C)(=O)=O)ccc1OC [Tiapride hydrochloride]
inactive: [1] 0.985 | [2] 0.992 | [3] 1 | [4] 1.01 | [5] 0.961 | [6] 0.952 | [7] 0.992 | [8] 0.999

CCCCc1cc2ccccc2c(OCCN(C)C)n1 [Dimethisoquin hydrochloride]
inactive: [1] 1 | [2] 1.03 | [4] 1.02 | [5] 1 | [6] 1.02 | [7] 0.997 | [8] 0.918
active: [3] 0.866

CC/C(=C(/CC)c1ccc(O)cc1)c1ccc(O)cc1 [Diethylstilbestrol]
inactive: [1] 1 | [2] 0.983 | [3] 0.93 | [4] 0.973 | [5] 0.744 | [6] 0.827 | [7] 1 | [8] 0.827

CCCCCCCCCCCCCCCC[N+](C)(C)CCN(Cc1ccc(OC)cc1)c1ncccn1 [Thonzonium bromide]
inactive: [1] 0.999 | [2] 0.979 | [3] 0.944 | [4] 1.01 | [5] 0.878 | [6] 0.883 | [7] 1 | [8] 1

CCc1cccc(CC)c1NC(=O)CN(CC(=O)O)CC(=O)O [Etifenin]
inactive: [1] 0.985 | [2] 0.99 | [3] 0.989 | [4] 0.999 | [5] 0.998 | [6] 1.01 | [7] 1 | [8] 0.993

CCn1cc(C(=O)O)c(=O)c2cc(F)c(N3CCNCC3)nc21 [Enoxacin]
inactive: [5] 0.136 | [6] 0.419
active: [1] 0.00943 | [2] 0.0451 | [3] 0.033 | [4] 0.0435 | [7] 0.00979 | [8] 0.00708

c1ccc(-c2ccc(C(c3ccccc3)n3ccnc3)cc2)cc1 (stereo not given) [Bifonazole]
inactive: [1] 1.01 | [2] 1.04 | [3] 1 | [4] 1.02 | [5] 0.983 | [6] 1 | [7] 0.999 | [8] 0.92

Cc1cccc(C)c1NC(=O)C(C)N (stereo not given) [Tocainide hydrochloride]
inactive: [1] 1 | [2] 0.967 | [3] 1.01 | [4] 0.985 | [5] 1.02 | [6] 1.02 | [7] 0.999 | [8] 1

C/C=C(/C(=C/C)c1ccc(O)cc1)c1ccc(O)cc1 [Dienestrol]
active: [5] 0.015
inactive: [1] 1 | [2] 1.04 | [3] 0.969 | [4] 1.02 | [6] 0.264 | [7] 1 | [8] 0.857

CC1(C)O[C@@H]2C[C@H]3[C@@H]4C[C@H](F)C5=CC(=O)C=C[C@]5(C)[C@@]4(F)[C@@H](O)C[C@]3(C)[C@]2(C(=O)CO)O1 [Fluocinolone acetonide]
inactive: [1] 1 | [2] 1.01 | [3] 1.02 | [4] 1 | [5] 0.975 | [6] 0.967 | [7] 1 | [8] 0.993

CC1CS(=O)(=O)CCN1/N=C/c1ccc([N+](=O)[O-])o1 (stereo not given) [Nifurtimox]
inactive: [1] 0.981 | [2] 0.947 | [4] 0.99 | [7] 0.995 | [8] 0.962
active: [3] 0.00876 | [5] 0.0205 | [6] 0.00686

C#C[C@]1(O)CC[C@H]2[C@@H]3CCC4=Cc5oncc5C[C@]4(C)[C@H]3CC[C@@]21C [Danazol]
inactive: [1] 0.994 | [2] 0.971 | [3] 0.991 | [4] 0.954 | [5] 0.982 | [6] 0.992 | [7] 1 | [8] 0.983

C[C@]12CC[C@H]3C(=CCc4cc(O)ccc43)[C@@H]1CCC2=O [Equilin]
inactive: [1] 1.01 | [2] 0.993 | [3] 0.99 | [4] 1.01 | [5] 0.993 | [6] 0.991 | [7] 1 | [8] 0.95

CCN(CC)CCNC(=O)COc1ccc(OC)cc1 [Mefexamide hydrochloride]
inactive: [1] 1 | [2] 0.982 | [3] 0.995 | [4] 1.01 | [5] 0.988 | [6] 0.97 | [7] 1.01 | [8] 0.998

Nc1nc2c(ncn2COC(CO)CO)c(=O)[nH]1 [Ganciclovir]
inactive: [1] 0.988 | [2] 0.996 | [3] 1 | [4] 0.99 | [5] 0.978 | [6] 0.971 | [7] 0.992 | [8] 0.993

CC1(C)S[C@@H]2[C@H](NC(=O)Cc3ccccc3)C(=O)N2[C@H]1C(=O)O [Benzylpenicillin sodium]
inactive: [2] 0.9
active: [1] 0.0129 | [3] 0.136 | [4] 0.101 | [5] 0.0105 | [6] 0.00991 | [7] 0.0318 | [8] 0.0065

CCOc1ccccc1OCC1CNCCO1 (stereo not given) [Viloxazine hydrochloride]
inactive: [1] 0.997 | [2] 0.979 | [3] 0.987 | [4] 0.961 | [5] 1 | [6] 0.985 | [7] 0.99 | [8] 0.995

CNCCC=C1c2ccccc2CCc2ccccc21 [Nortriptyline hydrochloride]
inactive: [1] 0.998 | [2] 0.991 | [3] 0.937 | [4] 0.992 | [5] 0.99 | [6] 1.01 | [7] 1 | [8] 0.971

CN1CCCN(C(c2ccccc2)c2ccc(Cl)cc2)CC1 (stereo not given) [Homochlorcyclizine dihydrochloride]
inactive: [1] 0.971 | [2] 0.938 | [3] 0.861 | [4] 0.965 | [5] 0.972 | [6] 0.984 | [7] 1 | [8] 0.956

OCCOCCN1CCN(C(c2ccccc2)c2ccc(Cl)cc2)CC1 (stereo not given) [Hydroxyzine dihydrochloride]
inactive: [1] 0.992 | [3] 0.975 | [4] 0.865 | [5] 0.989 | [6] 1 | [7] 1 | [8] 0.978
active: [2] 0.875

CC(NCCC(c1ccccc1)c1ccccc1)c1ccccc1 (stereo not given) [Fendiline hydrochloride]
inactive: [1] 1.01 | [2] 1.02 | [3] 0.86 | [4] 0.996 | [5] 0.978 | [6] 0.977 | [7] 1 | [8] 0.95

CC(N)CCCC(C)(C)O (stereo not given) [Heptaminol hydrochloride]
inactive: [1] 1 | [2] 0.999 | [3] 0.986 | [4] 0.997 | [5] 1.01 | [6] 1.05 | [7] 1.01 | [8] 0.996

CCCCOC(=O)c1ccc(O)cc1 [Butylparaben]
inactive: [1] 1.01 | [2] 0.969 | [3] 0.896 | [4] 0.962 | [5] 0.974 | [6] 1 | [7] 0.994 | [8] 0.953

Cc1nnc(SCC2=C(C(=O)O)N3C(=O)[C@@H](NC(=O)Cn4cnnn4)[C@H]3SC2)s1 [Cefazolin sodium salt]
active: [1] 0.00502 | [2] 0.0191 | [3] 0.126 | [4] 0.0805 | [5] 0.0126 | [6] 0.0107 | [7] 0.00709 | [8] 0.00476

CC(C)(C)NC[C@@H](O)COc1cccc2c1CCCC2=O [(+) Levobunolol hydrochloride]
inactive: [1] 0.982 | [2] 0.943 | [3] 0.978 | [4] 0.987 | [5] 0.999 | [6] 0.975 | [7] 0.993 | [8] 0.993

CS(=O)(=O)c1ccc([C@@H](O)[C@@H](CO)NC(=O)C(Cl)Cl)cc1 [Thiamphenicol]
active: [1] 0.408 | [2] 0.0249 | [3] 0.037 | [4] 0.866 | [5] 0.0183 | [6] 0.0102
inactive: [7] 0.509 | [8] 0.281

CCc1oc2ccccc2c1C(=O)c1cc(Br)c(O)c(Br)c1 [Benzbromarone]
inactive: [1] 1.01 | [2] 0.989 | [3] 0.989 | [4] 0.996 | [5] 0.57 | [6] 0.699 | [7] 1 | [8] 0.925

C[C@H](CCC(=O)O)[C@H]1CC[C@H]2[C@@H]3CC[C@@H]4C[C@H](O)CC[C@]4(C)[C@H]3CC[C@]12C [Lithocholic acid]
inactive: [1] 1.01 | [2] 1.02 | [3] 1.04 | [4] 1.02 | [5] 1.01 | [6] 1.03 | [7] 1 | [8] 0.995
